# Measurements from PubChem BioAssay (NCI).
# This is part of a sample that, as a whole, favours compounds with a hit. Of some 83,000 tested, about 20% had one in any assay.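 Testing used 96-well plates and a 48-hour single-concentration exposure. Example: -40 means 40% of the starting cells died.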 Values without a mark were called inactive. Activity calls are given as the source filed them. The calls were made as follows: active = growth percent below 10; inactive = the rest.
# Experiments:
# Assay in all cases: NCI-60 one-dose screen, 48 h (100 = growth as untreated, 0 = no growth, -100 = all killed)
# Conditions in all cases: 10 µM unless noted
# T-47D breast = system: T-47D breast
# BT-549 breast = system: BT-549 breast
# MDA-MB-435 melanoma = system: MDA-MB-435 melanoma
# SW-620 colon = system: SW-620 colon
# HCT-116 colon = system: HCT-116 colon
# HCC-2998 colon = system: HCC-2998 colon
# KM12 colon = system: KM12 colon
# MDA-MB-468 breast = system: MDA-MB-468 breast
# MCF7 breast = system: MCF7 breast
SMILES,growth (T-47D breast),growth (BT-549 breast),growth (MDA-MB-435 melanoma),growth (SW-620 colon),growth (HCT-116 colon),growth (HCC-2998 colon),growth (KM12 colon),growth (MDA-MB-468 breast),growth (MCF7 breast)
O=C(/C=C/Nc1ccc2oc(=O)ccc2c1)c1cc2cc(Br)ccc2oc1=O,94.4%,87.9%,103%,105%,101%,113%,111%,98.9%,
COc1ccc(/C=C/c2nc3ccccc3c(=O)n2CC(=O)Nc2ccc(OC)cc2)cc1,66.4%,72.5%,96.4%,84.4%,32.1%,95.6%,79.6%,91.1%,
CC12CC[C@@H]3[C@]4(C)COC(c5cn[nH]c5-c5cccc(Cl)c5)O[C@@H]4CC[C@@]3(C)[C@@H]1CC(C1=CCOC1=O)O2 (some centres undefined),17.7%,0.371% (active),44.1%,50.6%,19.1%,40.7%,17.9%,7.22% (active),
Cn1cc(-c2cc(N)n3nc(-c4cn(C)c5ncccc45)cc3n2)c2cccnc21,89%,62.5%,92.9%,71.7%,62.7%,-55.5% (active),87.8%,45%,
CC(=O)c1cc(C(=O)c2ccccc2)n2c1ccc1ccccc12,83.5%,73%,108%,99.3%,82.4%,121%,83.1%,93.9%,
O=c1[nH]c(=O)c2c(-c3cc4ccccc4oc3=O)ccnc2[nH]1,74.2%,70.2%,101%,98.9%,88.3%,98.8%,95.4%,57.9%,
COc1c(F)ccc(C(=O)Nc2ccc3nc(NC(=O)C4CCCN(S(=O)(=O)c5ccc(Br)c(F)c5)C4)sc3c2)c1F (centres undefined),67.5%,77%,92.3%,96.5%,62.7%,109%,79.2%,92%,
CCCn1cc(-c2nc(Nc3ccc(C(=O)NCCCCNc4cccc5c4C(=O)N(C4CCC(=O)NC4=O)C5=O)cc3)nc3[nH]ccc23)cn1 (centres undefined),-11% (active),-36.1% (active),34.2%,9.12% (active),72.3%,5.84% (active),6.05% (active),-36.3% (active),
N#Cc1c(-c2cccc(Cl)c2Cl)cc(-c2ccc3ccccc3c2)[nH]c1=O,37.6%,-5.5% (active),94.9%,,2.78% (active),75.6%,98.4%,,52.9%
CCOC(=O)C1=C(N)N(c2ccccc2)C2=C(C(=O)CC(C)(C)C2)C1c1ccc(Cl)cc1Cl (centres undefined),20.9%,33.4%,29.5%,,13.6%,37.5%,18.7%,,9.22% (active)
O=C(COc1ccc(NC(=O)Nc2ccccc2)cc1)N=Nc1c(O)[nH]c2ccc([N+](=O)[O-])cc12,-43.7% (active),-42.6% (active),-18.3% (active),,-55.9% (active),-47.9% (active),-62% (active),,-2.45% (active)
Cn1cc(-c2cc3nc(-c4cn(C)c5ncccc45)cc(N)n3n2)c2ccccc21,35.1%,-34.7% (active),29.7%,20.2%,-20% (active),5.15% (active),36.2%,-24.7% (active),
N#Cc1c(-c2cccc(Cl)c2Cl)cc(-c2c[nH]c3ccccc23)[nH]c1=O,63.4%,24.3%,57.7%,,18.3%,88.1%,64.3%,,35.8%
CCCCOc1ccc(NC(=O)c2sc3nc(C)ccc3c2N)cc1,15%,-11.6% (active),39.7%,,-67.4% (active),21.2%,26.2%,,18.1%
C=C1CC[C@@H]2[C@]3(C)COC(c4cn[nH]c4-c4ccc(Br)cc4)O[C@@H]3CC[C@@]2(C)[C@@H]1C/C=C1/C(=O)OCC1O (some centres undefined),12.2%,-96.6% (active),-64.4% (active),-70.5% (active),-93.5% (active),-98% (active),-64.3% (active),-85.9% (active),
Cc1nc(Nc2ncc(C(=O)Nc3c(C)cccc3Cl)s2)cc(N2CCN(CCCNC(=O)COc3ccc(C4CCC(=O)NC4=O)cc3)CC2)n1 (centres undefined),64.1%,68.5%,81%,118%,42.2%,114%,82%,-23.4% (active),

SMILES,growth (T-47D breast),growth (BT-549 breast),growth (MDA-MB-435 melanoma),growth (SW-620 colon),growth (HCT-116 colon),growth (HCC-2998 colon),growth (KM12 colon),growth (MDA-MB-468 breast),growth (MCF7 breast)
C=C1CC[C@@H]2[C@]3(C)COC(c4cn[nH]c4-c4ccc(F)cc4)O[C@@H]3CC[C@@]2(C)[C@@H]1C/C=C1/C(=O)OCC1O (some centres undefined),11.6%,-93.4% (active),-62.2% (active),-60.7% (active),-88.9% (active),-95.3% (active),-44.3% (active),-82.4% (active),
C=C1CC[C@@H]2[C@]3(C)COC(c4cn[nH]c4-c4cccc(Cl)c4)O[C@@H]3CC[C@@]2(C)[C@@H]1C/C=C1/C(=O)OCC1O (some centres undefined),-2.68% (active),-92.4% (active),-32.5% (active),-57.6% (active),-91.6% (active),-91.2% (active),-25.2% (active),-84.3% (active),
COc1c(F)ccc(C(=O)Nc2ccc3nc(NC(=O)C4CCCN(S(=O)(=O)c5cccc(C(F)(F)F)c5)C4)sc3c2)c1F (centres undefined),48.4%,54.3%,87.1%,99.9%,60.7%,107%,80%,101%,
Cc1sc2c(c1C)C(c1ccc(Cl)cc1)=N[C@@H](CC(=O)NCCCCCNC(=O)COc1ccc(C3CCC(=O)NC3=O)cc1)c1nnc(C)n1-2 (some centres undefined),-10.6% (active),-0.134% (active),20.3%,23.1%,20%,-10.8% (active),13.9%,-20.8% (active),
CCCSc1nc(Nc2ccc(S(N)(=O)=O)cc2)c(C#N)c(-c2cc(OC)c(OC)c(OC)c2)n1,-11.4% (active),16.5%,23%,30%,11.4%,43.6%,12.7%,30.5%,
Cn1cc(-c2cc3nc(-c4cn(C)c5ncc(Br)cc45)cc(N)n3n2)c2ccccc21,-40.9% (active),-73% (active),-70.8% (active),-48% (active),-100% (active),-89% (active),-55.5% (active),-78.9% (active),
Cn1cc(-c2cc(N)n3nc(-c4c[nH]c5ccccc45)cc3n2)c2cccnc21,22.2%,71.8%,5.57% (active),-53.7% (active),-77.1% (active),-31.6% (active),1.87% (active),-54.3% (active),
Cn1cc(-c2cc(N)n3nc(-c4c[nH]c5ccccc45)cc3n2)c2cc(Br)cnc21,-56% (active),-87.8% (active),-79.3% (active),-69.1% (active),,-94.3% (active),-60.9% (active),,
O=c1oc2ccc(Br)cc2cc1C1=CSc2nc3sc4c(c3c(=O)n2N=C1)CCCC4,76.9%,95.4%,95.1%,108%,96.4%,125%,97.6%,104%,
Cn1cc(-c2cc(N)n3nc(-c4cn(C)c5ncc(Br)cc45)cc3n2)c2cc(Br)cnc21,-4.13% (active),34.8%,-37.8% (active),-68.6% (active),-76.3% (active),-38.3% (active),-3.78% (active),-84.2% (active),
Cn1cc(-c2cc3nc(-c4cn(C)c5ncccc45)cc(N)n3n2)c2cc(Cl)ccc21,-70.9% (active),-94.6% (active),-81.1% (active),-86.3% (active),,-97.8% (active),-37.2% (active),-95.5% (active),
C=C1CC[C@@H]2[C@]3(C)COC(c4cn[nH]c4-c4cccc(Br)c4)O[C@@H]3CC[C@@]2(C)[C@@H]1C/C=C1/C(=O)OCC1O (some centres undefined),-6.99% (active),-94.2% (active),-50.2% (active),-81.1% (active),,-100% (active),-67.1% (active),-95.4% (active),
COc1c(F)ccc(C(=O)Nc2ccc3nc(NC(=O)C4CCCN(S(=O)(=O)c5ccc(C(F)(F)F)cc5)C4)sc3c2)c1F (centres undefined),59.7%,68.7%,94.2%,95.1%,63.4%,99.2%,75.2%,104%,
O=C(Cn1c(/C=C/c2ccccc2)nc2ccccc2c1=O)Nc1ccc(Cl)cc1,-11.5% (active),89%,85.2%,72.1%,30.4%,99.2%,84.3%,57.3%,
COc1c(F)ccc(C(=O)Nc2ccc3nc(NC(=O)C4CCCN(S(=O)(=O)c5cccc(Br)c5)C4)sc3c2)c1F (centres undefined),60.9%,74.5%,90.7%,94.5%,67.9%,125%,78.7%,98.1%,
